Where “and” joins values, the source holds several entries; their conditions need not be identical. Equal values may be shown once. Where a name gives a salt, the structure may show the parent alone.
Test system: Plasmodium falciparum NF54/iGP1_RE9H ulg8 stage V gametocytes
Test: gametocyte viability (luciferase signal relative to DMSO control) (% of DMSO control); higher = less gametocytocidal activity, active = 50 or less
Details: exposure time: 72 h
Procedure, shortened: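 NF54/iGP1_RE9Hulg8 stage V gametocytes (day 12; ~2.5% gametocytemia, 3% hematocrit) were incubated with compounds at 10 µM or 1 µM final, in one well each, for 72 h at 37 °C in medium with 0.5% Albumax II. Luminescence after D-luciferin addition was read on an IVIS Lumina II. Viability refers to the mean of plate DMSO vehicle wells.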

Compound	gametocyte viability (concentration: 1 µM)	gametocyte viability (concentration: 10 µM)
Cc1[nH]c(/C=C2\C(=O)Nc3ccccc32)c(C)c1CCC(=O)O	96.9 (inactive)	105 (inactive)
CNC(=O)c1c(F)cccc1Nc1nc(Nc2cc3c(cc2OC)CCN3C(=O)CN(C)C)nc2[nH]ccc12	103 (inactive)	113 (inactive)
Cn1cc(C2=C(c3cn(CCCSC(=N)N)c4ccccc34)C(=O)NC2=O)c2ccccc21 [Ro 31-8220 mesylate]	123 (inactive)	78.9 (inactive)
COc1cccc(-c2cc(=O)c3ccccc3o2)c1N	97.3 (inactive) and 93.2 (inactive)	64.5 (inactive) and 69.7 (inactive)
COc1ccc(-c2ccc3c(N4CCOC[C@@H]4C)nc(N4CCOC[C@@H]4C)nc3n2)cc1CO	96.5 (inactive)	78.9 (inactive)
NC1(c2ccc(-c3nc4ccn5c(=O)[nH]nc5c4cc3-c3ccccc3)cc2)CCC1 [MK-2206 dihydrochloride]	97.5 (inactive)	63.9 (inactive)
N#C/C(=C\c1ccc(O)c(O)c1)C(=O)NCc1ccccc1	98.4 (inactive)	95.8 (inactive)
Cc1ccc([N+](=O)[O-])cc1S(=O)(=O)N(C)/N=C/c1cnc2ccc(Br)cn12	94.9 (inactive)	101 (inactive)
O=c1c(O)c(-c2ccc(O)c(O)c2)oc2cc(O)cc(O)c12 [Quercetin·2H2O]	102 (inactive)	95.8 (inactive)
CC[C@H](CO)Nc1nc(NCc2ccccc2)c2ncn(C(C)C)c2n1 [Roscovitine]	107 (inactive)	105 (inactive)
O=C1Nc2ccc(I)cc2/C1=C/c1cc(Br)c(O)c(Br)c1	92.1 (inactive)	90.5 (inactive)
Cn1cc(-c2ccc3nnc(Sc4ccc5ncccc5c4)n3n2)cn1	99.7 (inactive)	88.7 (inactive)
COC(=O)Nc1ccc(-c2nc(N3CCOCC3)c3cnn(C4CCN(C(=O)OC)CC4)c3n2)cc1	97.3 (inactive)	97.2 (inactive)
Cn1cc(C2=C(c3ccc(Cl)cc3Cl)C(=O)NC2=O)c2ccccc21	97.8 (inactive)	112 (inactive)
O=C1Cc2c([nH]c3ccc(Br)cc23)-c2ccccc2N1 [Kenpaullone]	62.2 (inactive)	16.3 (active)
C=CC(=O)c1ccc2ccccc2c1	101 (inactive)	106 (inactive)
CC(=O)Nc1nc(C)c(-c2ccc(Cl)c(S(=O)(=O)NCCO)c2)s1	81.5 (inactive)	13.6 (active)
C=CC(=O)Nc1cccc(Oc2nc(Nc3ccc(N4CCN(C)CC4)cc3)ncc2Cl)c1	103 (inactive)	72.5 (inactive)
O=C1NC(=O)/C(=C/c2ccc3c(c2)OC(F)(F)O3)S1	103 (inactive)	106 (inactive)
OCCn1cc(-c2cnc3nnn(Cc4ccc5ncccc5c4)c3n2)cn1	93.3 (inactive)	98.6 (inactive)
CNC(=O)c1cc(COc2nnc(Nc3ccc(Cl)cc3)c3ccoc23)ccn1 [Telatinib (BAY 57-9352)]	115 (inactive)	115 (inactive)
CC(C)(C)n1nc(-c2ccc(Cl)cc2)c2c(N)ncnc21	97 (inactive)	99.4 (inactive)
CCCCCCCCCCCCCCCC(=O)OC(CC(=O)[O-])C[N+](C)(C)C (racemic) [Palmitoyl-DL-carnitine]	100 (inactive)	108 (inactive)
c1cncc(CN2CCC(n3ncc4c(N5CCOCC5)nc(-c5ccc6[nH]ccc6c5)nc43)CC2)c1	95.7 (inactive)	103 (inactive)
Cc1cc(C(C)Nc2ccccc2)c2nc(N3CCOCC3)cc(=O)n2c1 (stereo not drawn)	90.1 (inactive)	89 (inactive)
CCN(CCO)CCCOc1ccc2c(Nc3cc(CC(=O)Nc4cccc(F)c4)[nH]n3)ncnc2c1 [Barasertib (AZD1152-HQPA)]	104 (inactive)	93.1 (inactive)
CC(C)c1cc(/C=C(\C#N)C(=O)NCCCc2ccccc2)cc(C(C)C)c1O	99.4 (inactive)	97.2 (inactive)
CC[C@@H]1C(=O)N(C)c2cnc(Nc3ccc(C(=O)N[C@H]4CC[C@H](N5CCN(CC6CC6)CC5)CC4)cc3OC)nc2N1C(C)C [BI6727 (Volasertib)]	84.9 (inactive)	61.9 (inactive)
CN(C)Cc1cccc(N=C(c2ccccc2)c2c(O)[nH]c3cc(C(=O)N(C)C)ccc23)c1	116 (inactive)	121 (inactive)

— the supplement of paper PMC12297408
